Bioassay records: PubChem BioAssay, several laboratories
Shown are actives, neighbours in structure and some others; about 1.4% of the full set was active somewhere.
HePTP inh – blocks human HePTP tyrosine phosphatase | AID 521 | P35236 | 110,000 tested, 0.64% active | inhibition, % at 20 µM | recombinant HePTP phosphatase activity, OD absorbance; in the data active means inhibition above about 50%;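 further: plate controls were vehicle for no effect and reference inhibitor for full effect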
BAP1 inh – inhibitors of human BAP1 deubiquitinase; Q92560; recombinant BAP1, Ub-AMC hydrolysis fluorescence kinetic; active compounds read low; calls only at 20 µM; 72,000 tested, 0.48% active; AID 436;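 active means activity remaining at or below 50% of control, provided the compound also passes the data quality filters; inactive means the rest, including low values that fail the filters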;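 further: 100% = DMSO wells rate and 0% = substrate alone blank rate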
Target sequence (Q92560 whole entry, looked up): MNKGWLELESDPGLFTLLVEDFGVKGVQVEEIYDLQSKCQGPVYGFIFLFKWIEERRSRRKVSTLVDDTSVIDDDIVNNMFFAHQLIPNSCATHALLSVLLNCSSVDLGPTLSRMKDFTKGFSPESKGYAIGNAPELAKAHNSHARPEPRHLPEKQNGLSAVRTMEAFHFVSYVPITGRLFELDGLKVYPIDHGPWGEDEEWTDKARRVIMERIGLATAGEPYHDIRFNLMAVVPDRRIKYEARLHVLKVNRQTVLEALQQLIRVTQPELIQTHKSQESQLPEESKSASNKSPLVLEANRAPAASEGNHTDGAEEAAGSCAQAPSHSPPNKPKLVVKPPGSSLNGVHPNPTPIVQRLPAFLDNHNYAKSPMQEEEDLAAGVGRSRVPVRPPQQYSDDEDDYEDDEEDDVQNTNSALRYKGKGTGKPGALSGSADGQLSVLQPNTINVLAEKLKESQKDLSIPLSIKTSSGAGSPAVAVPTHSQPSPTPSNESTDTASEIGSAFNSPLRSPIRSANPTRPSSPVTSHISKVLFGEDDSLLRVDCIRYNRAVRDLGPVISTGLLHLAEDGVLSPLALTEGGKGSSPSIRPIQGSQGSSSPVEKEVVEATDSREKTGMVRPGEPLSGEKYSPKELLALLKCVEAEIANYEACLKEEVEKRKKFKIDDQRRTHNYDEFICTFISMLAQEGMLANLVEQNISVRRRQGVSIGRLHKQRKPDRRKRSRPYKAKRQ
PLAP act – activators of human placental alkaline phosphatase; 96,000 tested, 1.2% active; activation fold at 20 µM; purified PLAP enzyme, luminescent substrate read-out; active compounds read high; P05187; in the data active means activation fold above about 2
Cdc25B block – inhibitors of human Cdc25B phosphatase; P30305; recombinant Cdc25B, OMFP fluorescence Ex485/Em525; inhibition, %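 (compounds tested at 10 µM final in the well)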; 65,000 tested, 0.1% active; AID 368; in the data active means inhibition above about 50%
MKP-1 inh – inhibitors of human MKP-1 phosphatase; P28562; recombinant MKP-1, OMFP hydrolysis fluorescence; inhibition, %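 (compounds tested at a single concentration somewhere between 10 and 100 µM)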; 65,000 tested, 0.15% active; AID 374;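 active means inhibition above about 50%, limit read from the data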;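 further: 0% = DMSO max control wells and 100% = wells with enzyme stopped by NaOH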
The depositor's hits bear a star; i = inactive; . = not tested or not shown.

SMILES	HePTP inh	BAP1 inh	PLAP act	Cdc25B block	MKP-1 inh
CCC(=O)N1N=C(c2cccc([N+](=O)[O-])c2)CC1c1ccc(OC)cc1 (stereo unspecified)	-3	.	.	.	.
O=C/C(=C\Nc1ccc(S(=O)(=O)CCO)cc1)c1nc2ccccc2o1	-9	.	.	.	.
O=C(O)C(=O)/C(N=Nc1ccc(Cl)cc1)=C(\O)c1ccc(Cl)cc1	-13	.	.	.	.
Cc1cc(OCc2ccc([N+](=O)[O-])cc2)c2c(-c3ccccc3)cc(=O)oc2c1	3	i	.	.	.
Cc1ccccc1-c1nc(CN2CCC(C(=O)NCCC3=CCCCC3)CC2)c(C)o1	-1	i	2.3*	-37	-4
CCOC(=O)c1c(NC(=O)c2ccncc2)sc(C(C)=O)c1C	105*	.	.	.	.
Cc1nnc2n1NC(c1ccc(Cl)cc1)C(C(=O)N1CCC(C)CC1)S2 (stereo unspecified)	4	i	0.9	-16	3
Cc1[nH][nH]c(=O)c1C(c1ccccc1Cl)C(C#N)C#N (stereo unspecified)	-3	.	.	.	.
CC1=NN(c2cccc(C(=O)O)c2)C(=O)/C1=C\c1cccc([N+](=O)[O-])c1	4	.	.	.	.
Cc1cc(=O)[nH]c(-n2[nH]c(C)cc2=O)n1	.	.	2.2*	.	.
Cc1cc(=O)[nH]c(N2CCCC2)n1	0	i	0.8	-12	15
CCn1c(C)nc2cc(C(=O)OCCC(F)(F)F)ccc21	19	i	0.8	-17	-11
Cc1oc2c(CN3CC4(C)CC3CC(C)(C)C4)c(O)ccc2c(=O)c1-c1nc2ccccc2s1 (stereo unspecified)	-6	.	.	.	.
CCc1c(C)nc2cc(-c3ccc(OC)c(OC)c3)nn2c1NCC1CC1	.	.	2*	.	.
Cc1ccc(NCC(=O)N=Nc2c(O)[nH]c(=O)[nH]c2=O)cc1	0	.	.	.	.
CC(=O)NN1C(=O)/C(=C/c2cc3c(cc2[N+](=O)[O-])OCO3)SC1=S	93*	.	.	.	.
COc1c(Br)cc(Br)cc1/C=N/NC(=O)CNC(=O)c1cccc(F)c1	4	.	.	.	.
Cc1ccccc1C(=O)NNC(=O)Cc1ccccc1	2	.	2*	.	.
CCNC(=S)NNC(=O)c1ccccc1OC(F)F	.	.	2.9*	.	.
Cc1ccc(-c2cc(-c3ccccc3[N+](=O)[O-])[nH]n2)c(O)c1	.	.	2*	.	.
O=C(CC1S/C(=N\N=C\c2ccccc2)NC1=O)Nc1ccc(C(=O)O)cc1 (stereo unspecified)	104*	.	.	.	.
O=C(O)COc1ccc(N2C(=O)C3CC=CCC3C2=O)cc1 (stereo unspecified)	2	.	.	.	.
CCOCCCNC(=S)NNC(=O)CCn1nc(C)c(Br)c1C	.	.	2.9*	.	.
CCCN(CCC)c1ncnc2nc[nH]c12	1	i	2.3*	-9	-1
COc1ccc(Nc2ncnc3nc[nH]c23)cc1OC	4	i	2*	1	13
SMILES	HePTP inh	BAP1 inh	PLAP act	Cdc25B block	MKP-1 inh
COc1ccccc1NC(=O)COc1ccc(Br)cc1C(C)(C)C	6	.	.	.	.
CCCCCCn1c(C)nc2c(c1=O)c1nc3ccccc3nc1n2/N=C/c1ccco1	.	.	2*	.	.
COc1ccccc1N(CC(=O)Nc1ccc(Oc2ccccc2)cc1)S(=O)(=O)c1ccccc1	-2	.	.	.	.
Cc1cc(C)c(N2C(=O)NC(=O)/C(=C/c3ccc([N+](=O)[O-])o3)C2=O)c(C)c1	76*	.	.	.	.
O=S(=O)(NCC1CC2C=CC1C2)c1ccc(F)cc1 (stereo unspecified)	.	i	.	.	.
Cc1ccc(NC(=O)c2ccc3nc4ccccc4nc3c2)cc1	8	.	.	.	.
COC(=O)c1sc(Nc2ccccc2)nc1C	1	i	1.1	-6	-19
O=C(O)c1cc(-c2ccc(/C=N/n3cnnc3)o2)ccc1O	103*	.	.	.	.
COc1ccccc1OCCCCN1CCN(c2ccccc2OC)CC1	.	.	2.2*	.	.
CCOc1ccccc1/C=C1/C(=O)NN(c2ccc(C)c(Cl)c2)C1=O	69*	.	.	.	.
Cc1ccc(C)c(NC(=S)NNC(=O)c2sccc2C)c1	.	.	2.6*	.	.
COc1ccc(C2Nc3ccccc3C(=O)N2Cc2ccco2)cc1COc1cccc(C)c1C (stereo unspecified)	-4	.	.	.	.
O=[N+]([O-])c1cc(-c2nnc(-c3ccco3)o2)ccc1Cl	-3	.	.	.	.
O=C(NNc1nc2ccccc2s1)c1cccnc1	-8	.	.	.	.
COc1cccc(C(=O)N/N=C/c2cn[nH]c2-c2ccc(OC)cc2OC)c1	.	.	2.2*	.	.
CCCn1c(SCC(=O)c2cc(C)c(C)cc2C)n[nH]c1=O	.	.	2.2*	.	.
C/C(=N\NC(=O)c1ccccc1O)C1C(=O)c2ccccc2C1=O	.	.	2.1*	.	.
Cc1ccccc1-n1c(SCc2ccccn2)nc2n[nH]c(C)c2c1=N	.	i	2.3*	9	32
CC1CCc2c(sc(NC(=O)c3ccccc3)c2C(N)=O)C1 (stereo unspecified)	5	.	.	.	.
Cc1nnc2n1NC(c1ccc(Cl)cc1)C(C(=O)N(C)C1CCCCC1)S2 (stereo unspecified)	7	i	2.2*	-6	34
COc1ccc(CCNC(=O)C2CCN(Cc3nc(-c4ccc(Cl)cc4)oc3C)CC2)cc1OC	-5	i	.	-20	8
COCC(C)n1c(C)cc(C(=O)COc2ccc(S(=O)(=O)N3CCOCC3)cc2Cl)c1C (stereo unspecified)	6	i	2*	1	2
COc1ccccc1N1C(=O)C(=Cc2cccn2C)C(=O)NC1=S	102*	.	.	.	.
CC1=NN(C(=O)c2ccc(Cn3nc(C)c([N+](=O)[O-])c3C)cc2)C(O)(C(F)(F)F)C1 (stereo unspecified)	.	.	1.9	.	.
O=C(/C=C\c1ccc(-c2ccc(Br)cc2)o1)N1CCOCC1	-5	.	.	.	.
SMILES	HePTP inh	BAP1 inh	PLAP act	Cdc25B block	MKP-1 inh
O=C(CSc1nc2ccccc2n1Cc1ccccc1)N/N=C/c1cccc(O)c1	4	.	.	.	.
CC1CCCCC1NC(=O)CCn1c(=O)oc2ccccc21 (stereo unspecified)	.	i	.	-1	77*
Cc1ccc(CN2CCN(CC(=O)N3CCC(C(N)=O)CC3)C2=O)cc1	5	i	.	70*	-1
O=C(O)CN1C(=O)/C(=C/c2ccc(OCc3ccc(Cl)cc3Cl)cc2)SC1=S	6	.	.	.	.
c1ccc(COc2ccc(Nc3ncnc4nc[nH]c34)cc2)cc1	-1	i	2.3*	2	-1
C/C(=N\NC(=O)c1c[nH]c2ccccc12)c1ccco1	1	.	2.3*	.	.
O=C(Nc1ccc(Cl)c(-c2nc3ccccc3[nH]2)c1)c1ccncc1	4	.	.	.	.
Cc1ccc(C2C3=C(CC(C)(C)CC3=O)N(CCN3CCOCC3)C3=C2C(=O)CC(C)(C)C3)cc1	-1	.	2.1*	-2	29
Nc1nc(SCc2nc3scc(-c4cccs4)c3c(=O)[nH]2)n[nH]1	-4	i	2.5*	6	0
CCOc1cc(/C=C2\C=C(c3ccc(OC)cc3)OC2=O)ccc1OC(C)=O	10	.	.	.	.
CCOc1ccccc1NC(=O)c1ccc(N(Cc2ccc(Cl)cc2)S(C)(=O)=O)cc1	-8	.	.	.	.
COc1ccc(C(=O)CSc2ncn[nH]2)cc1	0	.	.	.	.
